# Activity calls are given as the source filed them. Rule for the calls: active = hit-call score of the fitted dose curve at least 0.9, where 1 is the maximum; inactive = score below 0.9.
# Read-out: Monokine induced gamma interferon (MIG), CXCL9 (gene 4283)
# Test: BSK_BE3C_MIG: BioMAP Diversity Plus: BE3C Assay for Monokine induced gamma interferon (MIG) Biomarker Activity (AID 2283035);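 for outcome: MIG protein measured by ELISA in BE3C cultures after 24 h of dosing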
# Conditions: primary human bronchial epithelial cells; actives raise or lower the signal
# How it was run: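 hu bronchial epithelial 1° cells, 24 h cpd; MIG by ELISA; bidirectional fit, DMSO = baseline.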
Structure (SMILES),outcome,AC50
CS(=O)(=O)c1ccc([C@@H](C[C@H]2CCC(=O)C2)C(=O)Nc2cnccn2)cc1Cl,inactive,
O=C(O)CN(CC(=O)O)CC(=O)O,inactive,
CC1(C)C(=O)NC(=O)N1CO,inactive,
CC(C)c1cccc(C(C)C)c1NC(=O)NS(=O)(=O)c1cc(C(C)(C)O)co1,inactive,
CCCC(=O)O,inactive,
C=CCCCCCCCCCCCC,inactive,
CCCCC(CC)COP(=O)(OCC(CC)CCCC)OCC(CC)CCCC (stereo not drawn),inactive,
NC1CCCCC1,inactive,
CC(=O)CC(c1ccccc1)c1c(O)c2ccccc2oc1=O (stereo not drawn),inactive,
C=CCc1ccc(OC)c(OC)c1,inactive,
CC(C)OC(=O)C(C)(C)Oc1ccc(C(=O)c2ccc(Cl)cc2)cc1,inactive,
CCCCCCCCCC[N+](C)(C)[O-],inactive,
CCCCCCCC(=O)OC,inactive,
Oc1ccc(O)cc1,inactive,
CSc1ccc(Oc2ccc(S(N)(=O)=O)cc2CN(C)C)cc1C,inactive,
CCc1cc(C2=C(C(=O)O)N(c3ccccc3C(F)(F)F)S(=O)(=O)c3ccccc32)cc2c1OCO2,inactive,
NCCOCCOCCN,inactive,
S=c1[nH]c2ccccc2s1,inactive,
O=C(N[C@@H](c1ccccc1)[C@@H]1CCCCN1)c1cccc(C(F)(F)F)c1Cl,,34.7 µM (active)
O=C1CCCCC1,inactive,
Cc1ccc(C(C)(C)C)c(O)c1,inactive,
CCN(CC)CCOc1ccc(C(=C(Cl)c2ccccc2)c2ccccc2)cc1,,25.7 µM (active)
CC(=O)[C@@]1(O)CC[C@H]2[C@@H]3CCC4=CC(=O)CC[C@]4(C)[C@H]3CC[C@@]21C,inactive,
CCCCC(CC)CO (stereo not drawn),inactive,
CC(=O)O[C@]1(C(C)=O)CC[C@H]2[C@@H]3C=C(Cl)C4=CC(=O)[C@@H]5C[C@@H]5[C@]4(C)[C@H]3CC[C@@]21C,,31 µM (active)
COc1ccc(OC(F)(F)F)cc1CN[C@H]1CCCN[C@H]1c1ccccc1,inactive,
CC(COCC(C)OC(=O)c1ccccc1)OC(=O)c1ccccc1 (stereo not drawn),inactive,
Cc1occc(=O)c1O,inactive,
O=C(O)c1[nH]n(-c2ccc(S(=O)(=O)O)cc2)c(=O)c1N=Nc1ccc(S(=O)(=O)O)cc1,inactive,

# Read-out: Transforming growth factor beta 1 (TGFb1), TGFB1 (gene 7040)
# Test: BSK_BE3C_TGFb1: BioMAP Diversity Plus: BE3C Assay for Transforming growth factor beta 1 (TGFb1) Biomarker Activity (AID 2283036;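 for outcome: TGF-b1 protein level measured by ELISA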)
# Conditions: primary human bronchial epithelial cells; actives raise or lower the signal
# How it was run: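 ELISA readout of TGF-b1 from human lung bronchial epithelial primary cells, taken 24 h post-treatment. Gain or loss of signal fitted relative to DMSO baseline, with parallel SRB staining for overt cytotoxicity.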
Structure (SMILES),outcome,AC50
CS(=O)(=O)c1ccc([C@@H](C[C@H]2CCC(=O)C2)C(=O)Nc2cnccn2)cc1Cl,inactive,
O=C(O)CN(CC(=O)O)CC(=O)O,inactive,
CC1(C)C(=O)NC(=O)N1CO,inactive,
CC(C)c1cccc(C(C)C)c1NC(=O)NS(=O)(=O)c1cc(C(C)(C)O)co1,inactive,
CCCC(=O)O,inactive,
C=CCCCCCCCCCCCC,inactive,
CCCCC(CC)COP(=O)(OCC(CC)CCCC)OCC(CC)CCCC (stereo not drawn),inactive,
NC1CCCCC1,inactive,
CC(=O)CC(c1ccccc1)c1c(O)c2ccccc2oc1=O (stereo not drawn),inactive,
C=CCc1ccc(OC)c(OC)c1,inactive,
CC(C)OC(=O)C(C)(C)Oc1ccc(C(=O)c2ccc(Cl)cc2)cc1,inactive,
CCCCCCCCCC[N+](C)(C)[O-],inactive,
CCCCCCCC(=O)OC,inactive,
Oc1ccc(O)cc1,inactive,
CSc1ccc(Oc2ccc(S(N)(=O)=O)cc2CN(C)C)cc1C,inactive,
CCc1cc(C2=C(C(=O)O)N(c3ccccc3C(F)(F)F)S(=O)(=O)c3ccccc32)cc2c1OCO2,inactive,
NCCOCCOCCN,inactive,
S=c1[nH]c2ccccc2s1,inactive,
O=C(N[C@@H](c1ccccc1)[C@@H]1CCCCN1)c1cccc(C(F)(F)F)c1Cl,,36.7 µM (active)
O=C1CCCCC1,inactive,
Cc1ccc(C(C)(C)C)c(O)c1,inactive,
CCN(CC)CCOc1ccc(C(=C(Cl)c2ccccc2)c2ccccc2)cc1,,16.1 µM (active)
CC(=O)[C@@]1(O)CC[C@H]2[C@@H]3CCC4=CC(=O)CC[C@]4(C)[C@H]3CC[C@@]21C,inactive,
CCCCC(CC)CO (stereo not drawn),inactive,
CC(=O)O[C@]1(C(C)=O)CC[C@H]2[C@@H]3C=C(Cl)C4=CC(=O)[C@@H]5C[C@@H]5[C@]4(C)[C@H]3CC[C@@]21C,,31.5 µM (active)
COc1ccc(OC(F)(F)F)cc1CN[C@H]1CCCN[C@H]1c1ccccc1,inactive,
CC(COCC(C)OC(=O)c1ccccc1)OC(=O)c1ccccc1 (stereo not drawn),inactive,
Cc1occc(=O)c1O,inactive,
O=C(O)c1[nH]n(-c2ccc(S(=O)(=O)O)cc2)c(=O)c1N=Nc1ccc(S(=O)(=O)O)cc1,inactive,

# From PubChem BioAssay (EPA / NIEHS)
